Bioassay records (PubChem)
Shown are actives, neighbours in structure and some others; about 7.5% of the full set was active somewhere.
SMN2 splice up: increases expression of the SMN2 splice variant. HEK293 SMN2-luciferase splicing reporter, luminescence, 30-36 h. Potency, µM (series often up to 46.1 µM), hits mostly activators. 210,000 compounds, 2.8% hits. AID 1458; further: nearly all actives have a fitted effect of over 55% in size
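HEK293 cells carry an SMN2 […]–luciferase reporter in which exon 7 inclusion puts luciferase in frame. Cells were plated 10-12 h before compound addition, then incubated 30-36 h at 37C. ONE-Glo luminescence was read; sodium butyrate at 4.5 mM final served as control.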
Rab9 promoter act: Rab9 promoter activation; Potency, µM (titrated, usually from 9.22 µM), usual class: activators; AID 485297; 320,000 compounds, 2.8% hits; Huh7 Rab9 promoter-luciferase reporter, luminescence, 24 h; further: nearly all actives have a fitted effect of over 60% in size
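Huh7 cells stably carrying Rab9 promoter–luciferase reporter, plated 1500 cells/well, compound added after 2 h and incubated 24 h at 37 °C; luciferase luminescence then read after 10 min with detection reagent.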
NPC1 prom act: NPC1 promoter activation | Huh7 NPC1 promoter luciferase reporter, 24 h | Potency, µM (series often up to 9.22 µM), actives largely listed as activators | 320,000 compounds, 2.4% hits | AID 485313; further: nearly all actives have a fitted effect of over 60% in size
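Readout is luciferase luminescence, reflecting NPC1 promoter activation in stably transfected Huh7 cells after 24 h compound exposure at 37 °C in reduced-serum medium with 10% FBS.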
ELG1 genotox: induces genotoxicity in HEK293T cells with luciferase-tagged ELG1 | HEK293T ELG1-luciferase reporter, luminescence, 16 h | Potency, µM (series often up to 46 µM), actives largely listed as activators | 330,000 compounds, 1.3% hits | AID 504466; further: nearly all actives have a fitted effect of over 60% in size
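After overnight (16 hr) compound treatment at 37 °C, ELG1-luciferase HEK293T cells were lysed with ONE-Glo; luminescence quantified 30 min later at room temperature.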
KinaseGlo FLuc: Kinase-Glo luciferase inhibition (counter-screen). Q27757. Kinase-Glo luciferase, ATP luminescence, 8 min. Potency, µM (titrated, usually from 38.3 µM), usual class: inhibitors. 200,000 compounds, 0.28% hits; further: nearly all actives have a fitted effect of over 60% in size
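Inhibition of Kinase-Glo luciferase light generation was assessed at 10 uM ATP in pH 7.2 imidazole buffer, with luminescence measured after eight minutes at ambient temperature.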
FLuc counter: counter-screen for miR-21 project: firefly luciferase inhibitors or activators. purified FLuc, Km substrates, luminescence inhibition. Potency, µM (highest dose often 57.5 µM), hits mostly inhibitors. P08659. 360,000 compounds, 6.9% hits; further: nearly all actives have a fitted effect of over 55% in size
Target sequence (P08659 whole entry, looked up): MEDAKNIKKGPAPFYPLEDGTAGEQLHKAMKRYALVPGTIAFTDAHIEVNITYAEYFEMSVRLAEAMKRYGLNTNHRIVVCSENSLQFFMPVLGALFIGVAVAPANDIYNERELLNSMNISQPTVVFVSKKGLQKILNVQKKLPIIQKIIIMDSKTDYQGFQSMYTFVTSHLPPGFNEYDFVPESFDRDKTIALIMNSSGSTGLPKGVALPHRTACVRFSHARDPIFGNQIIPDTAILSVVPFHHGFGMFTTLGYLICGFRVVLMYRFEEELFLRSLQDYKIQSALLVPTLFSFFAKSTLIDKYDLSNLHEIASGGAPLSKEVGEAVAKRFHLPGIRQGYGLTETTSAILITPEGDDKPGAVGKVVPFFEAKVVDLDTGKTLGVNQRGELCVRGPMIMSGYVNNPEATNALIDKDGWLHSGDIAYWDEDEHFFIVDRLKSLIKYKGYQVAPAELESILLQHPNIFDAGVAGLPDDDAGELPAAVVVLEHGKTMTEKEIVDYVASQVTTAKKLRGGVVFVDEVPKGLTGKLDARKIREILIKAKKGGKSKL
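Biochemical qHTS of compounds, final roughly 60 µM downward over six points, against 10 nM purified firefly luciferase using Km concentrations of substrates (10 uM D-luciferin, 10 uM ATP) in Tris acetate pH 7.5 buffer; luminescence output.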
Of the large screens only hits and unclear results are named; the others gave an inactive call. The call rests on the fitted dose curve; in most records, active means well fitted curve in the direction sought with a large enough effect; inconclusive means small, poorly fitted or top-dose-only effect, or another doubt; inactive means no such curve, though single readings can be large; an effect the other way counts as inactive or inconclusive.

O=c1nc(N/N=C/C=C/c2ccccc2)cn[nH]1	Rab9 promoter act 0.35µM, NPC1 prom act 0.5µM, ELG1 genotox 2.1µM, FLuc counter 4.8µM (no result: SMN2 splice up, KinaseGlo FLuc)
O=C(NC1CCCCC1)C(=S)N1CCCC1	none
COC(=O)c1cc2oc3ccccc3c2n1CC(=O)Nc1ccc(C)cc1C	none (no result: Rab9 promoter act, NPC1 prom act, ELG1 genotox, KinaseGlo FLuc)
N/C(=N\OC(=O)c1ccc(F)cc1)c1nonc1N	KinaseGlo FLuc 11µM, FLuc counter 1.5µM
C/C=C/c1ccc(OC(C)=O)c(OC)c1	none
Cc1ccc(Cl)cc1-n1ncc2c(Nc3ccc4c(c3)OCCO4)ncnc21	FLuc counter 11µM (no result: SMN2 splice up, Rab9 promoter act, NPC1 prom act, ELG1 genotox, KinaseGlo FLuc)
Cc1ccc(C)c(OCC(=O)N2CCN(c3ncccn3)CC2)c1	none (no result: SMN2 splice up, KinaseGlo FLuc)
O=[N+]([O-])c1nn(-c2ccc3c(c2)OCCO3)n(O)c1=NC1CCCC1	Rab9 promoter act inconclusive, ELG1 genotox inconclusive
COc1ccc(-c2cc(CCCC(=O)NCCc3ccccc3)no2)cc1	Rab9 promoter act inconclusive, NPC1 prom act inconclusive, FLuc counter 7.6µM (no result: SMN2 splice up, KinaseGlo FLuc)
CC(Oc1ccc(C(=O)NCCc2ccccc2)cc1)C(=O)O (centres undefined)	none
O=C(O)c1cc(NC(=O)C2CCCO2)cc(C(=O)O)c1 (centres undefined)	none (no result: SMN2 splice up, KinaseGlo FLuc)
CCN(C(=O)Cn1nnc2sc3c(c2c1=O)CCC(C(C)(C)C)C3)c1cccc(C)c1 (centres undefined)	none (no result: Rab9 promoter act, NPC1 prom act, ELG1 genotox, KinaseGlo FLuc)
O=C(NC1CC1)c1cccc(Nc2ccc(-c3ccc4c(c3)OCCO4)nn2)c1	SMN2 splice up inconclusive, Rab9 promoter act 2µM, NPC1 prom act inconclusive, ELG1 genotox inconclusive, FLuc counter 0.6µM
COc1cccc(OCc2cc(C(=O)N3CCCC3c3ccccn3)no2)c1 (centres undefined)	Rab9 promoter act 2.82µM, NPC1 prom act 2.24µM, ELG1 genotox inconclusive, FLuc counter 15.1µM (no result: SMN2 splice up, KinaseGlo FLuc)
O=C(NCCc1nc2ccccc2[nH]1)c1cc([N+](=O)[O-])cc([N+](=O)[O-])c1	none
COc1ccc(/C=C/C(=O)NC(=S)Nc2ccccc2)cc1OC	ELG1 genotox inconclusive (no result: SMN2 splice up, KinaseGlo FLuc)
Cc1ccc(NC(=O)c2ccc(Br)o2)cc1S(=O)(=O)N(C)C	SMN2 splice up inconclusive, Rab9 promoter act inconclusive, NPC1 prom act inconclusive, FLuc counter 13.5µM
COc1ccccc1CN=C1Nc2ccccc2CS1	SMN2 splice up inconclusive, Rab9 promoter act inconclusive, NPC1 prom act inconclusive, FLuc counter 23.9µM
O=C(Oc1coc(CSc2ncccn2)cc1=O)c1ccccc1[N+](=O)[O-]	KinaseGlo FLuc inconclusive, FLuc counter 6.75µM
Cc1ccc(S(=O)(=O)CCC(=O)OCC(=O)NC(C)c2ccc(F)cc2)cc1 (centres undefined)	none (no result: SMN2 splice up, KinaseGlo FLuc)
Cc1[nH]c2c(ccc3cccnc32)c1C	FLuc counter 24µM (no result: SMN2 splice up, KinaseGlo FLuc)
C#CCn1c(=NC(=O)c2ccc3c(c2)OCCO3)sc2cc(OC)c(OC)cc21	none (no result: SMN2 splice up, Rab9 promoter act, NPC1 prom act, ELG1 genotox, KinaseGlo FLuc)
Cc1ccc(NC(=O)Nc2ncnc3nc[nH]c23)cc1	Rab9 promoter act 2.8µM, NPC1 prom act 3.5µM, ELG1 genotox inconclusive, FLuc counter 12µM (no result: SMN2 splice up, KinaseGlo FLuc)
Cc1nc(-c2cccc(NC(=O)c3cccc(S(=O)(=O)N4CCCC4)c3)c2)cs1	FLuc counter inconclusive (no result: SMN2 splice up, KinaseGlo FLuc)
COC(=O)c1sccc1NC(=O)Nc1ccc(C(C)=O)cc1	ELG1 genotox 18µM, FLuc counter 2.1µM (no result: SMN2 splice up, KinaseGlo FLuc)
COc1ccccc1Nc1ccc(C(=O)NC2CCCCC2)cn1	ELG1 genotox inconclusive, FLuc counter 13µM
COC(=O)N1CCC2(CC1)CCN(c1ccccc1)CC2	none (no result: Rab9 promoter act, NPC1 prom act, ELG1 genotox, FLuc counter)
NC(=O)c1ccccc1N/C=C/C(=O)c1ccco1	SMN2 splice up 11µM, Rab9 promoter act 3.2µM, NPC1 prom act inconclusive, ELG1 genotox 5.2µM, FLuc counter 9.5µM
Fc1ccccc1/C=N/Nc1ncnc2ccccc12	SMN2 splice up 11µM, Rab9 promoter act 3.2µM, ELG1 genotox inconclusive, FLuc counter 1.7µM
O=C(NCc1ccco1)c1sc2cc(F)ccc2c1Cl	SMN2 splice up 13µM, FLuc counter 15µM
Cn1c(=O)c2c(nc(Oc3ccccc3)n2Cc2c(Cl)cccc2Cl)n(C)c1=O	none (no result: Rab9 promoter act, NPC1 prom act, ELG1 genotox, KinaseGlo FLuc)
CCC(C)c1ccc(O[C@@H]2O[C@H](CO)[C@@H](O)[C@H](O)[C@H]2NC(C)=O)cc1 (some centres undefined)	SMN2 splice up inconclusive (no result: Rab9 promoter act, NPC1 prom act, ELG1 genotox, FLuc counter)
O=C(NC1CCCCC1)C(=S)NC1CCCCC1	SMN2 splice up 14µM, Rab9 promoter act 3.5µM, NPC1 prom act 2.8µM, ELG1 genotox inconclusive, FLuc counter inconclusive
